Screening data: PubChem BioAssay, National Center for Advancing Translational Sciences (NCATS)
Shown are actives, neighbours in structure and some others; about 10% of the full set was active somewhere.
GPT2 inhibitor – Primary qHTS assay for inhibitors of Glutamate pyruvate transaminase 2 (GPT2) | AID 1671188, 2021 | Potency, µM (series often up to 57.7 µM), for inactives: top-dose activity change, negative = inhibition, most hits filed as inhibitors | hit rate 0.25% among 100,000 | Alanine aminotransferase 2 (Homo sapiens), Q8TD30 | Recombinant GPT2, coupled pyruvate oxidase/HRP Amplex Red fluorescence; further: nearly all actives have a fitted effect of over 60% in size
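Fluorescence read-out: pyruvate from GPT2 turnover coupled to pyruvate oxidase, HRP and Amplex Red (0.2mM ThPP, 0.2U/mL PO and HRP, 50uM Amplex final). Substrates 250uM a-KG, 2mM L-alanine; enzyme 10ng/uL; 30 min RT.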
NPR1 antag – Natriuretic polypeptide receptor (hNpr1) antagonism - Primary qHTS; Potency, µM (highest dose often 46.3 µM), inactives show top-dose activity change, negative = inhibition, usual class: inhibitors; Atrial natriuretic peptide receptor 1 (Homo sapiens), P16066; AID 1347048, 2019; hit rate 1.6% among 76,000; HEK293 hNpr1 GloSensor cGMP, ANP-stimulated luminescence; calls by dose curve; further: nearly all actives have a fitted effect of over 60% in size
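HEK293 cells stably expressing human Npr1 and cGMP GloSensor pGS-40F, loaded 2 h with 2% GloSensor reagent, given compound 30 min at room temperature. Luminescence read before and 20 min after 0.1 nM hNppA.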
Luciferase inh – Firefly luciferase inhibition profiling of diverse chemical library using quantitative high-throughput screening; Luciferin 4-monooxygenase (Photinus pyralis), P08659; hit rate 2.5% among 76,000; Potency, µM (titrated, usually from 115 µM), hits mostly inhibitors; AID 1347043, 2019; purified P. pyralis luciferase, luminescence, biochemical; further: nearly all actives have a fitted effect of over 65% in size
Target sequence (P08659 whole entry, looked up): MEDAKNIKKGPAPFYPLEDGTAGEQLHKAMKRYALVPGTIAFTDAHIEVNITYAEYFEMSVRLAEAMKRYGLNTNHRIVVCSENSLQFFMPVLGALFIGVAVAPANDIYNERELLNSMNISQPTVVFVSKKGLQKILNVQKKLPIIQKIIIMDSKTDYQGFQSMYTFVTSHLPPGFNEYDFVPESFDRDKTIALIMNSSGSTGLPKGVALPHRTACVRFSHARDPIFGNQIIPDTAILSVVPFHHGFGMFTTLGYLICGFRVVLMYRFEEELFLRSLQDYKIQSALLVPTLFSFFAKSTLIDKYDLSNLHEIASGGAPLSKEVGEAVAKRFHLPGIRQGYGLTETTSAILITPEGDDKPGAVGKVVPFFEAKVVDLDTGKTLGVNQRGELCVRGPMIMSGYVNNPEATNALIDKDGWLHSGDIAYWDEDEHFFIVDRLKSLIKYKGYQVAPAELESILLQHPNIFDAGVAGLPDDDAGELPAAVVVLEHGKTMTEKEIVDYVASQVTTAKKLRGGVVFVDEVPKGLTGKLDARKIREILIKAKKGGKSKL
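Cell-free enzyme assay, 10nM P. pyralis luciferase, luciferin and ATP each at 10uM. Inhibition profiled over a 6-point titration, read as luminescence.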
3T3 cytotox – Cytotoxic Profiling in NIH 3T3 Cell Line of Diverse Libraries Using Quantitative High-Throughput Screening. hit rate 4.3% among 94,000. AID 1345082, 2018. NIH 3T3 viability, CellTiter-Glo ATP luminescence, 48-72 h. Potency, µM (titrated, usually from 96.7 µM), for the others: at the highest dose activity change, negative = cytotoxicity, actives largely listed as inhibitors; further: nearly all actives have a fitted effect of over 55% in size
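ATP-dependent luminescence (CellTiter-Glo) served as the viability signal for NIH 3T3 cells treated with compound for 48 or 72 hr at 37 °C.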
HEK cytotox – Cytotoxic Profiling in HEK 293 Cell Line of Diverse Libraries Using Quantitative High-Throughput Screening; Potency, µM (highest dose often 115 µM), without a hit: at the highest dose activity change, negative = cytotoxicity, usual class: inhibitors; hit rate 6.6% among 94,000; HEK 293 viability, ATP luminescence (CellTiter-Glo), 48-72 h; further: nearly all actives have a fitted effect of over 60% in size
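HEK 293 cells seeded at 250 cells/well were exposed to compound for 48 or 72 hr at 37 degree Celsius. Viability taken as ATP content by CellTiter-Glo luminescence.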
* = called active by the depositor; i = inactive; ? = inconclusive; / = not tested or not shown; ! = a repeat was not active; [ ] = another dose, or the depositor's remark. Unless noted, the call rests on the fitted dose curve; in most records, active means well fitted curve in the direction sought with a large enough effect; inconclusive means small, poorly fitted or top-dose-only effect, or another doubt; inactive means no such curve, though single readings can be large; an effect the other way counts as inactive or inconclusive. On the % scale 0 is the no-effect control and ±100 the full control effect; potency means the concentration at half of the fitted maximal effect.

SMILES	GPT2 inhibitor	NPR1 antag	Luciferase inh	3T3 cytotox	HEK cytotox
S=C(NC1CCCCC1)N[C@H]1CO[C@H]2[C@@H]1OC[C@@H]2n1cc(-c2ccccn2)nn1	-26%[88.5 µM]	?	i	?	89µM*
NC1(C(=O)NCc2nc(-c3cccc(F)c3)c(-c3ccccn3)[nH]2)CCC1	?	-10%	i	-1%	-9%
Cc1nn(-c2ccccc2)c2c1C(C)N(CC1CN(Cc3ccc(F)cc3)C1)C2=O (centres undefined)	/	/	/	35µM*	?
Cc1noc(C)c1-c1cc2cc(CN(C)C)oc2c(Nc2cccc([S+](C)(=O)[O-])c2)n1	-11%[88.5 µM]	3%[70.6 µM]	i	45µM*	50µM*
COc1ccc2nc3n(c2c1)[C@@H](CNS(=O)(=O)Cc1ccccc1)COC3	i	-17%[70.6 µM]	i	89µM*	?
CCOC(=O)c1cccc(NC(=O)O[C@@H]2CO[C@H]3[C@@H]2OC[C@@H]3NS(=O)(=O)c2cc(OC)ccc2OC)c1	?	-2%	i	-14%	?
CCOC(=O)C1(Cc2ccc(F)cc2F)CCCN(S(=O)(=O)c2c(C)noc2C)C1 (centres undefined)	i	5%	i	?	40µM*
COc1cccc(C(=O)NC2CCN(Cc3cccc(-c4ccc(F)cc4F)c3)CC2)c1	/	/	/	35µM*!	32µM*!
COC(=O)c1ccc(CN2C(=O)[C@@H]3C[C@@H](O)CN3C3(CN(CC(C)(C)C)C3)C2=O)cc1	-2%[88.5 µM]	-1%[70.6 µM]	i	-5%[174 µM]	-3%[172 µM]
N#CC1CCN(C(=O)c2cc(-c3cccs3)c3cccn3n2)CC1	i	/	/	?	79µM*
O=C(Nc1cccc(-c2nnc3n2CCCC3)c1)c1cccc(Cl)c1	-1%	-5%	i	?	?
Cc1ccc(C2=NC3(CCN(C(=O)c4ccc5c(c4)OCO5)CC3)ON2)cc1	i	-22%	35µM*	-18%	?
O=C(c1cccc(Cl)c1)N1CCC(Cc2nc(-c3cnccn3)no2)CC1	-2%	-2%	i	?	-11%
O=C(NCc1ccccc1)N1CC(Oc2ccc(-c3nc(-c4ccccc4)no3)cc2)C1	i	?	2.5µM*	-2%	?
CC1(C)[C@H]2CC[C@@H](CNC(=O)c3ccccc3)[C@@H]1C2	4%[88.5 µM]	1%[70.6 µM]	i	?	?
CCn1ccnc1CN(C)Cc1cn(-c2ccccc2C)nc1-c1ccc(OC)c(F)c1	?	1%	i	?	?
CC(C)(C)CC(=O)N1CCN2C(=O)c3cc(-c4ccccc4)ccc3NC(=O)[C@H]2C1	5%[88.5 µM]	-1%[70.6 µM]	i	?	100µM*
O=C1Nc2ccccc2C2(CCN(C(=O)c3ccccc3F)C2)O1 (centres undefined)	i	3%[70.6 µM]	i	5%[138 µM]	-11%[172 µM]
COc1cccc(C(=O)N2CCC(OC3CCN(S(C)(=O)=O)CC3)CC2)c1	-7%	7%	i	-2%	8%
O=C(NC1CCCC1)N1CCN(c2nccc(Nc3ccccc3F)n2)CC1	i	/	/	?	45µM*
CCn1nccc1C(=O)NCc1cc(C)cc2c(C)c(-c3ccccc3)[nH]c12	-20%[11.5 µM]	?	16µM*	40µM*	28µM*
CCOc1ccccc1CNC(=O)c1c(C)noc1-c1ccc2c(c1)OCO2	i	-8%	i	?	?
O=C(Nc1cc(F)cc(F)c1)N1CC(c2noc(-c3ccncc3)n2)C1	i	-8%	i	?	?
CC1=C[C@@H](CN2C(=O)c3ccccc3C2=O)[C@H](C(C)C)C[C@H]1Cc1nc2ccccc2[nH]1	-15%[88.5 µM]	?	i	25µM*	32µM*
COc1ccccc1CC(=O)N1CCC[C@H]1c1nc(-c2ccc(F)cc2)no1	2%	4%	i	?	?
SMILES	GPT2 inhibitor	NPR1 antag	Luciferase inh	3T3 cytotox	HEK cytotox
CN(CC(=O)N1CCC(CCOc2ccccc2F)C1)S(=O)(=O)c1cccs1 (centres undefined)	-7%	-16%	i	?	50µM*
COc1cc(=O)n2c(c1C(=O)Nc1ccc(C)cc1)CCCC2	-1%	-5%	i	?	-15%
O=C(c1ccccc1F)N1CCC2(CC1)Cc1ccccc1NC2=O	i	0%	i	?	50µM*
Cc1cccc(C2CCCN(C(=O)c3cn(CCc4ccccc4)nn3)C2)c1 (centres undefined)	-13%	-4%	i	?	40µM*
O=C(NCCOc1ccccc1)c1ccc2c(c1)OCCN(CCC(F)(F)F)C2	?	-10%[70.6 µM]	40µM*	-28%[138 µM]	?
COc1ccccc1-c1cccc(C(=O)N2CCN(C(=O)c3cccc(Cl)c3)CC2)c1	i	/	/	?	40µM*
CN(C)c1ccc(CN2CCOC[C@H]2c2ncc(-c3ccc(F)cc3F)[nH]2)cc1	?	-16%[70.6 µM]	i	?	?
CSc1ccc(-c2noc(-c3nnn4c3COC(c3ccc(C)cc3C)C4)n2)cc1 (centres undefined)	i	5%	i	i	10%
COc1cccc(C(=O)NCC2CCCN(Cc3ccccn3)C2)c1OC (centres undefined)	i	-3%	i	-17%	-10%
COc1ccc(-c2noc([C@@H]3C[C@H](NC(=O)c4ccc(F)cc4)CN3C)n2)cc1	-1%[88.5 µM]	-7%[70.6 µM]	i	?	?
COc1cccc(CNC(=O)C2CCN(c3nccc(Nc4ccccc4OC)n3)CC2)c1	i	/	/	40µM*	?
O=C(O)CCC(=O)N1Cc2[nH]cnc2C[C@H]1c1nc(-c2ccc(Cl)cc2)no1	-2%[88.5 µM]	5%[70.6 µM]	71µM*	i	4%[172 µM]
COCCNC(=O)[C@@H]1C[C@H](Oc2ccccc2)CN1C(=O)c1ccc(OC)c(F)c1	i	2%	i	-9%	-7%
O=C(CC1CCOC2(CCN(Cc3ccsc3)CC2)C1)N1CCCC1 (centres undefined)	i	0%	i	2%	-12%
O=C(Nc1cc(F)cc(F)c1)C1CCN(C(=O)c2ncn3c2COC(c2ccc(F)cc2)C3)CC1 (centres undefined)	i	?	35µM*	?	?
O=C1CCN(Cc2cccc(F)c2)CCCC(c2nc(-c3cccnc3)no2)CCN1 (centres undefined)	-5%	2%	i	?	79µM*
O=S(=O)(Cc1ccccc1)N1CCC(OC2CCN(Cc3cccnc3)CC2)CC1	i	3%	i	-24%	-20%
Oc1ccccc1CN1CCC(O)(c2csc(CN3CCOCC3)n2)CC1	-5%[88.5 µM]	5%[70.6 µM]	i	i	i
